Assay outcomes as filed in PubChem BioAssay.
DRD3 antagonist = D3 dopamine receptor (human) antagonism. P35462. D3R cells, DiscoveRx beta-arrestin luminescence, antagonist mode; stronger effect = lower value. max response, negative = inhibition, %. 360,000 compounds, 2.5% hits. AID 652054; in the data active means max response below about -50%; inconclusive means no clear call, values can overlap the other calls; further: on the % scale 0 is the no-effect control and ±100 the full control effect
Target sequence (P35462 whole entry, looked up): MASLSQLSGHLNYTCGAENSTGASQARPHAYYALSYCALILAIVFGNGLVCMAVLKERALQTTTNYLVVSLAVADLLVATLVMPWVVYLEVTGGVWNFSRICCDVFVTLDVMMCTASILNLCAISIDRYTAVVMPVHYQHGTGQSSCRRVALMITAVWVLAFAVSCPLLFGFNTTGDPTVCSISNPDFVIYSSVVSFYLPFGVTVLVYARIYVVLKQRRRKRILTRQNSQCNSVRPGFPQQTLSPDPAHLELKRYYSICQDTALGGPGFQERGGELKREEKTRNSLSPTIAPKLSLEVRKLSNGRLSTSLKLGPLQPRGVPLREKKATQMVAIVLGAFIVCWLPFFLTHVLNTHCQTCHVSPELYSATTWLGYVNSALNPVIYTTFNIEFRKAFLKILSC
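Cells expressing the human receptor were seeded at 1500 cells/well, incubated overnight at 37 degrees C in 5% CO2, then exposed to library compounds with dopamine controls for 90 minutes at 37 degrees C before luminescent detection.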
D1 ag = human D1 receptor agonism; HEK293 T-REx D1 cells, calcium flux, agonist mode; activation, % at 2 µM; 360,000 compounds, 1% hits; AID 504660; in the data active means activation above about 30%; further: 0% is about no effect
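Agonism was scored from calcium flux recorded over 180 s (1 read/s) after pintool compound addition, following a 10-cycle baseline. Cells were inducible force-coupled HEK293 TREx D1, plated overnight at 30 C and loaded with no-wash calcium dye.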
DRD3 agonist = activates the human D3 dopamine receptor. D3R DiscoveRx beta-arrestin cells, luminescence, 90 min. max activation, %. 410,000 compounds, 0.58% hits. AID 652048; in the data active means max activation above about 30%; further: 0% is about no effect
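Cells at 1500/well, incubated overnight, then treated with pinned compounds (dopamine as control) for 90 min at 37 degrees C. DiscoveRx reagent added for 30 - 60 minutes at room temperature; luminescence read.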
D1 PAM = potentiators of human D1 dopamine receptor | 360,000 compounds, 0.036% hits | potentiation, % at 10 µM | HEK293 TREx D1 cells, calcium flux, dopamine EC20 potentiation | P21728; in the data active means potentiation above about 30%; further: 0% is about no effect
D1 antagonist = human D1 dopamine receptor antagonism | 360,000 compounds, 3.2% hits | HEK293 TREx D1 cells, calcium flux, dopamine EC80; stronger effect = lower value | activity change, negative = inhibition, % at 10 µM | P21728 | AID 504652; in the data active means activity change below about -30%; further: on the % scale 0 is the no-effect control and ±100 the full control effect
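Inducible Hek293 Trex D1 cells (tetracycline, overnight, 30 C). Calcium dye 30–90 min RT. Antagonist mode: EC80 dopamine added after 180 s compound read.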
* marks the source's active call; other numbers are inactive results; ? = inconclusive; nt = not tested or not shown. The list is not random: actives were taken first. Their share in the collection is about 6.1%.

SMILES | DRD3 antagonist | D1 ag | DRD3 agonist | D1 PAM | D1 antagonist
COc1ccccc1CNC(=O)[C@H](C)NC(=O)C1CCN(C(=O)[C@@H](N)C(C)C)CC1 | -4.9 | 0.3 | 38.0* | -3.0 | -11.2
COc1cc(CC(=O)Nc2ccccc2N2CCCCC2)cc(OC)c1OC | -1.6 | -0.3 | -0.1 | -2.1 | 2.0
Cc1cc(C)cc(NC(=O)Cc2csc(COc3cccc(C)c3)n2)c1 | nt | 3.3 | -22.4 | -0.4 | -9.7
Cc1cc(=O)oc2c(CN3CC(C)OC(C)C3)c(O)c(Cl)cc12 (centres undefined) | 6.2 | 2.3 | 1.7 | 1.8 | -7.2
CCc1ccc(Sc2cc(C(=O)NCCCN3CCC(C)CC3)c3ccccc3n2)cc1 | nt | 29.5 | -13.7 | 0.1 | -20.9
COc1ccc(OC(C)C(=O)N(C)Cc2nc(-c3ccc(OC)cc3)no2)cc1 (centres undefined) | 1.6 | 11.9 | 40.5* | -1.2 | 9.1
Oc1ccc(COCc2ccc(F)cc2)c2cccnc12 | nt | 2.7 | nt | -7.5 | -6.5
CC1=C(C(=O)Nc2cccc(C(F)(F)F)c2)C2(CCCCC2)OC1=O | nt | 4.9 | -4.7 | -3.9 | -20.0
CCOc1cccc(CNCCCSc2nnnn2C)c1 | nt | 0.2 | -26.4 | 0.8 | -13.0
Cc1c(-c2cccc(NC(=O)c3ccc(F)c(F)c3)c2)nc2ncccn12 | nt | 0.3 | -18.6 | -1.5 | -36.4*
O=C(O)c1nn(Cc2ncc(-c3cccc(Cl)c3)o2)c(=O)c2ccccc12 | 8.1 | 6.1 | 32.5* | -6.8 | 8.8
Cc1cccc(CCN2C(Nc3ccccc3)=NC[C@@H]2CC(C)C)c1 | -17.9 | 214.9* | -25.3 | 10.8 | -18.6
C#CCOCCOCCOCCNc1nc(N2CCN(C(=O)Cn3cc(CCCCN)nn3)CC2)nc(N2CCN(C(=O)Cn3cc(CC(C)O)nn3)CC2)n1 (centres undefined) | 0.6 | -1.9 | -4.0 | -9.7 | -31.7*
Cc1ccccc1CN1CCN(CC2CC2)CC1CCO (centres undefined) | -82.3* | -3.9 | -5.7 | -2.5 | 1.1
CSc1ccccc1N1CCN(C(=O)Nc2ccc3c(c2)NC(=O)CO3)CC1 | -23.8 | 14.6 | -5.3 | -11.7 | -49.3*
Cc1ccnc(NC(=O)Nc2ccc(Br)cc2Cl)c1 | -53.7* | 1.3 | -14.2 | 2.7 | 3.5
CCc1ccc(Nc2sc(C(=O)c3ccc(F)cc3)c(N)c2S(=O)(=O)c2ccccc2)cc1 | nt | 14.2 | 7.6 | 0.3 | 20.7
CCNc1oc(/C=C/c2ccc(OCC)cc2)nc1C#N | 7.1 | 0.0 | 3.3 | -4.0 | -22.0
CN(C)S(=O)(=O)N1CCN(c2cc(Cl)ccc2Cl)CC1 | -5.0 | 40.1* | -4.2 | -4.5 | 14.0
CN1CCN(C(c2ccc(C(F)(F)F)cc2)c2cc(Cl)c3cccnc3c2O)CC1 (centres undefined) | nt | 14.2 | nt | 9.2 | -4.4
CCn1nc(C)c(CCN(C)C(=O)Nc2ccc(C)c(Cl)c2)c1C | nt | 1.1 | 6.4 | 0.3 | -9.7
Nc1[nH]nc2c1NN(c1ccc(Cl)cc1Cl)N2 | 7.0 | 3.1 | -0.1 | -5.1 | -38.3*
Cc1ccc(NC(=O)NC2CC(=O)N(c3ccc4c(c3)OCCO4)C2)c(C)c1 (centres undefined) | -14.2 | -0.8 | -1.8 | -4.5 | -47.2*
COC(=O)c1cc2oc3ccccc3c2n1Cc1cccc(C)c1 | nt | 10.3 | -20.2 | 2.1 | -3.5
CN(Cc1cccs1)C(=O)C1CC(=O)N(Cc2ccccc2)C1 (centres undefined) | -2.4 | 2.6 | 4.4 | -5.9 | -54.0*
SMILES | DRD3 antagonist | D1 ag | DRD3 agonist | D1 PAM | D1 antagonist
Oc1ccc(Cc2ncc(C(F)(F)F)cc2Cl)cc1 | 2.4 | 2.5 | -4.8 | 2.2 | 5.2
Cc1ccccc1Oc1cc(-n2ncc(Cl)c(Cl)c2=O)ncn1 | -97.1* | 0.0 | -54.4 | -3.2 | -27.0
COC1=C(OC)C(=O)C(Sc2ccc3ccccc3c2)=CC1=O | -62.4* | nt | -28.3 | nt | nt
CC(C)c1nc2sc3c(=O)[nH]cnc3c2c2c1CCC2 | 6.5 | 0.9 | 52.0* | 2.9 | -15.2
COc1ccc(OCC(O)CNCCOc2ccccc2OC)c(C(C)(C)C)c1 (centres undefined) | -80.7* | 59.0* | -3.7 | -0.3 | 16.0
COC(=O)c1cn(C(=O)c2cc(OC)c(OC)c(OC)c2)c2ccccc12 | 25.7 | 1.1 | 7.6 | 0.1 | 10.2
Cc1ccc(-c2nnc(COC(=O)c3cc(=O)[nH]c4ccccc34)o2)cc1 | 9.1 | -1.6 | 7.2 | -0.9 | -85.4*
COc1cc(C(C)=O)ccc1OCC(O)CN1CCN(c2cc(C)cc(C)c2)CC1 (centres undefined) | -55.5* | 27.9 | -10.5 | -5.5 | -28.8
Cc1ccccc1COC(=O)c1ccc(-c2nnn(Cc3ccccc3F)n2)cc1 | nt | 4.7 | 5.7 | -6.0 | -7.3
COc1ccc(N2CCN(CC(=O)Nc3ccccc3C(=O)NCc3ccccc3)CC2)cc1 | 27.9 | 1.3 | 7.8 | -1.4 | -10.9
N#Cc1ccc(OCC(=O)NCC2(N3CCCCC3)CCCCC2)cc1 | -11.7 | 5.4 | -4.1 | -2.8 | 35.2
Cc1ccc2occ(CC(=O)Nc3c(C(=O)Nc4ccc(Cl)cc4)oc4ccccc34)c2c1 | nt | 2.9 | 7.8 | -0.9 | -8.8
C=CCN(c1ccccc1)S(=O)(=O)c1cccc(C(=O)OCC(=O)NC2CC2)c1 | -3.5 | 6.3 | -0.9 | -4.2 | -33.6*
CCCn1c(N)c(N(CCOC)C(=O)c2ccc(F)cc2)c(=O)[nH]c1=O | 6.0 | 3.4 | -2.9 | 4.4 | -18.9
C[C@]1(Cn2ccnn2)[C@H](C(=O)O)N2C(=O)C[C@H]2S1(=O)=O | nt | nt | 4.2 | nt | nt
Cc1cccc(C)c1NC(=O)c1ccc(-c2cc(F)ccc2F)o1 | -56.6* | nt | -20.8 | nt | nt
CC(=O)Nc1cccc(/C(C)=N/NC(=O)c2ccc(CN3CCOCC3)cc2)c1 | 7.3 | 1.2 | 5.9 | -3.1 | 1.0
Clc1cccc(N2CCN(Cc3ccc(Br)o3)CC2)c1 | -60.2* | 1.1 | -26.8 | -7.5 | -2.2
Cc1occc1C(=O)N/N=C/c1sc(N2CCOCC2)nc1-c1ccccc1 | -54.4* | 1.1 | 4.9 | -2.1 | -16.8
COc1cc2c(c(OC)c1CC=C(C)C)C[C@H](c1ccc(O)cc1O)CO2 | 0.5 | nt | -3.5 | nt | nt
COc1ccc(Cl)cc1NC(=O)COC(=O)Cc1cc(OC)c(OC)c(OC)c1 | 4.7 | nt | 10.4 | nt | nt
CCOc1cc(C2c3c(n[nH]c3C)C(=O)N2c2ccc(C)cc2)ccc1O (centres undefined) | 1.9 | 1.5 | 0.7 | -3.9 | -77.6*
CCN1CCN(C/C(C)=C/c2ccccc2)CC1 | ? | 5.9 | -19.0 | -2.0 | -3.8
CCC(=O)N1c2ccccc2CC1C(=O)NCCc1ccc(Cl)cc1 (centres undefined) | nt | -0.7 | -4.0 | -0.1 | -14.0
Cc1ccc(CN2CCN(CC(=O)N=Nc3c(O)[nH]c4ccccc34)CC2)cc1 | -90.4* | 1.0 | -17.1 | -2.5 | 5.3
